# Source: PubChem (National Center for Advancing Translational Sciences (NCATS))
# PNC inhibitor: High Content Assay for Compounds that inhibit the Assembly of the Perinucleolar Compartment | PC3M PTB-GFP, PNC prevalence imaging, 16 h; stronger effect = lower value | activity change (PNC), negative = inhibition, % at 10 µM | actives 3.1% (n = 140,000) | AID 2417, 2010;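 active = readout at or below -70, meaning at least 70% loss of cells showing the perinucleolar compartment, a nuclear body marking cancer cells; inconclusive = readout between -30 and a set limit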;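 note: plate controls were DMSO wells for no effect and camptothecin positive control wells for full effect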
#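 Read-out is percentage of cells bearing a perinucleolar compartment, from automated 20x imaging of fixed, Hoechst-stained PC3M PTB-GFP cells. Cells were seeded 4 h, then exposed 16 h to compound (23 nl of library stock) in duplicate plates.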
# ALDH1A1 inh: qHTS Assay for Inhibitors of Aldehyde Dehydrogenase 1 (ALDH1A1); actives 7.3% (n = 220,000); Potency, µM (top dose mostly 75.3 µM), inactives show top-dose activity, negative = inhibition, hits mostly inhibitors; Purified ALDH1A1, NADH fluorescence, propionaldehyde substrate; Aldehyde dehydrogenase 1A1 (Homo sapiens), P00352; AID 1030, 2008; active = well fitted inhibition curve with a large enough effect, not every such curve was filed as active; inconclusive = small, poorly fitted or top-dose-only effect, or another doubt; inactive = no such curve, though single readings can be large or run the other way;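 note: potency is the fitted concentration of half-maximal effect; plate controls were no enzyme wells and a reference inhibitor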
# Target sequence (P00352 whole entry, looked up): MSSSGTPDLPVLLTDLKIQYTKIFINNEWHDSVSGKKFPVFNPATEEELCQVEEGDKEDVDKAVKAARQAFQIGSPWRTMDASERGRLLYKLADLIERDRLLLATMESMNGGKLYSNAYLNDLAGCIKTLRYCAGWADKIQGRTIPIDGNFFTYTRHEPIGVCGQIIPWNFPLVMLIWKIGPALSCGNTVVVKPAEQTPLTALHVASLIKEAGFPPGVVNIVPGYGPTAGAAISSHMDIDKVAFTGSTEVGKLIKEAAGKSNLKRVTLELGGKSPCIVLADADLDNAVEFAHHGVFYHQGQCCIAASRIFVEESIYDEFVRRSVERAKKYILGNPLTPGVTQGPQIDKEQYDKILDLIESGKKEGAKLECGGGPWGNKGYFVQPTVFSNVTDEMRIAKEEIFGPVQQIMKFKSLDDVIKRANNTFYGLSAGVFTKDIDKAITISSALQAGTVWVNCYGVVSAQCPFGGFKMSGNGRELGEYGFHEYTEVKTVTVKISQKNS
# ALOX12 inhib: qHTS Assay for Inhibitors of 12-hLO (12-human lipoxygenase); Polyunsaturated fatty acid lipoxygenase ALOX12 (Homo sapiens), P18054; purified 12-hLO, xylenol orange hydroperoxide absorbance; Potency, µM (titrated, usually from 57.1 µM), inactives show at the highest dose activity change, negative = inhibition, most hits filed as inhibitors; actives 0.12% (n = 150,000); note: potency is the fitted concentration of half-maximal effect; nearly all actives have a fitted effect of over 55% in size
#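 Lipoxygenase turnover measured by absorbance at 573 and 405 nm after Fe-XO development. Human 12hLO 150 nM, arachidonate 40 uM, pH 7.0 Hepes buffer with detergent; 15 min compound preincubation, 30 min reaction.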
# HPGD block: qHTS Assay for Inhibitors of HPGD (15-Hydroxyprostaglandin Dehydrogenase); Potency, µM, inactives show top-dose activity change, negative = inhibition, actives largely listed as inhibitors; actives 4.3% (n = 150,000); 15-hydroxyprostaglandin dehydrogenase [NAD(+)] (Homo sapiens), P15428; purified HPGD, NADH fluorescence kinetic, PGE2 substrate; active = well fitted inhibition curve with a large enough effect, not every such curve was filed as active; inconclusive = small, poorly fitted or top-dose-only effect, or another doubt; inactive = no such curve, though single readings can be large or run the other way; note: potency is the fitted concentration of half-maximal effect
#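 NADH formation kinetics: reaction with 30 uM PGE2 and 1 mM NAD+ (final), 20 nM enzyme, Tris-HCl pH 8 with Tween 20, after 15 min compound preincubation at room temperature. Fluorescence change, last versus first of five reads.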
# IMPase Li inh: qHTS Assay for Identifying the Cell-Membrane Permeable IMPase Inhibitors: Potentiation with Lithium | CHO-M1 cells, IP1 TR-FRET (IP-One), carbachol + lithium | Potency, µM (series often up to 59.4 µM), without a hit: top-dose activity, negative = IMPase inhibition, actives largely listed as inhibitors | actives 0.35% (n = 210,000) | AID 1457, 2008;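 note: IP1 builds up when IMPase is blocked and the TR-FRET signal falls; potency is the fitted concentration of half-maximal effect; plate controls were basal vehicle for no effect and high inhibitor control for full effect; nearly all actives have a fitted effect of over 50% in size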
#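 Steps: plate 2000 CHO-M1 cells per well and culture 16–30 h; add compound and lithium; incubate 30 min, 37C; add d2-IP1 tracer and Eu cryptate anti-IP1 antibody in lysis buffer; read after 10 min at room temperature.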
# IMPase inh: qHTS Assay for Identifying the Cell-Membrane Permeable IMPase Inhibitors; CHO-M1 cells, IP1 accumulation, HTRF TR-FRET ratio; inhibition (IP1 accumulation), % at 46.1 µM; 120,000 tested, under 10 active; AID 901, 2007; active = well fitted curve in the direction sought with a large enough effect in the signal ratio, not every such curve was filed as active; inconclusive = small, poorly fitted or top-dose-only effect, or a change in a side signal; inactive = no such curve, though single readings can be large or run the other way; the % refers to the signal ratio;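 note: cells stimulated with carbachol in lithium chloride buffer; plate controls were DMSO basal wells for no effect and reference inhibitor wells for full effect; higher means more IMPase inhibition seen as more IP1 and lower FRET ratio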
#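 CHO-M1, 2000 cells/well, cultured 16–30 h; cpd up to 46 uM; carbachol (50 uM solution, stimulation buffer w/ 50 mM LiCl, pH 7.4), 30 min 37C; IP-One TR-FRET, 10 min RT; Ex 320/Em 665, 620; Hill-fit AC50.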
# * = called active by the depositor; ? = inconclusive; . = no result shown; [ ] = dose if it differs, or a comment. The list is not random: actives were taken first. Their share in the collection is about 11%. Unless noted, calls come from the whole dose curve; as a rule, active = well fitted curve in the direction sought with a large enough effect; inconclusive = small, poorly fitted or top-dose-only effect, or another doubt; inactive = no such curve, though single readings can be large; an effect the other way counts as inactive or inconclusive. Unless noted, % is set by controls: 0 for no effect and ±100 for the full control effect.
SMILES,PNC inhibitor,ALDH1A1 inh,ALOX12 inhib,HPGD block,IMPase Li inh,IMPase inh
CCOC(=O)c1sc(NC(=O)CSc2ncn[nH]2)c(C#N)c1C,-11,-8%,-3%,-13%,19%[38.3 µM],6
CCCCCCCNC1=CC(=O)CC(c2ccco2)C1 (centres undefined),1,25µM*,-3%,-9%,-1%,5[0.0738 µM]
CCSc1ccccc1C(=O)Nc1cccnc1,-100*,11%,0%,-13%,1%,?
CCN1C(=O)c2cccc3c(NC(=O)C(C)(C)C)ccc1c23,2,?,1%,-2%,27%[38.3 µM],16
COCC(=O)Nc1nc2ccccc2s1,42,16%,-2%,-3%,-3%[38.3 µM],1
CN(C)C(=O)c1ccc(NC(=O)c2ccccc2Sc2ccccc2C#N)cc1,34,-12%,-1%,18µM*,6%,.
Cc1cccc(NC(=O)CCCCCN2C(=O)c3ccccc3C2=O)n1,37,?,19%,25µM*,35%[38.3 µM],2[1.84 µM]
COc1ccc(C(=O)c2sc3nc(-c4ccc(F)cc4)ccc3c2N)cc1,.,.,.,.,.,2
CCc1ccc(NC(=O)/C(C#N)=C\c2ccc(OC)c(C(=O)O)c2)cc1,.,-8%,.,.,5%,.
N#Cc1c(NC(=O)c2cc([N+](=O)[O-])ccc2N2CCOCC2)sc2c1CCCC2,48,-7%,-3%,28µM*,1%,.
CSc1nnc(NC(=O)CCc2ccccc2)s1,30,?,-7%,-24%,28µM*,-6
COc1ccc2nc(SCC(=O)Nc3ccc4c(c3)CCC4)[nH]c2c1,8,11µM*,0%,-10%,-1%,.
CCCCNC(=O)c1sc(=S)n(-c2ccccc2OC)c1N,?,8.9µM*,-14%,32µM*,-24%[38.3 µM],?
Cc1nc2ccccn2c1C(=O)NN=C1CCCC1,.,?,.,.,5%,.
C=CC1=C2C=C(C3CC3)N(C3CCCC3)C=C2C(=O)C(C)(OC(=O)c2ccco2)C1=O (centres undefined),.,8%[13.5 µM],-3%[11.4 µM],-1%,3%,.
CC(=O)c1ccc(NC(=O)c2ccccc2Sc2ncnc3sc(C)c(C)c23)cc1,?,-6%,4%,-19%,12%,.
CCOc1ccc2nc(SC3CC(=O)N(c4cccc(OC)c4)C3=O)sc2c1 (centres undefined),?,20µM*,1%,-16%,11%,.
O=S(=O)(Nc1ncccn1)c1ccc(NC(=S)Nc2ccc(Cl)cc2)cc1,.,10µM*,.,.,.,.
O=C(O)c1cccc(NCc2ccncc2)c1,-81*,?,-4%,-26%,20%[38.3 µM],-8
O=C(COc1ccccc1)N(Cc1ccco1)C1CCS(=O)(=O)C1 (centres undefined),-4,22µM*,-2%,-11%,-26%[38.3 µM],11
COc1cccc(/C=N/NC(=O)c2cc3c(OC)cccc3[nH]2)c1OC,?,-2%,-4%,-27%,-7%,-10
CCn1ncc([N+](=O)[O-])c1C(=O)Nc1ccc(C(=O)N2CCCCC2)cc1,15,?,-1%,2.2µM*,-1%,.
COc1ccc(/C=N/NC(=O)CNc2ccc(Br)cc2)c(C(=O)O)c1OC,.,-8%,.,.,4%,.
O=C(NC(=S)Nc1cc(S(=O)(=O)N2CCOCC2)ccc1O)c1ccco1,.,25µM*,.,.,-1%,.
Cc1cccc(Oc2nc3c(c(=O)n(C)c(=O)n3C)n2C)c1,.,-2%,.,.,1%,7
COc1ccc(NC(=O)CCc2nc(-c3ccc(C)cc3)no2)c(OC)c1,-103*,?,0%,-8%,-9%[38.3 µM],-3
O=C(Nc1cccc2c1C(=O)NC2=O)c1ccc(S(=O)(=O)N2CCCC2)cc1,-111*,?,-2%,?,-1%[38.3 µM],-8
